# Compound activity: PubChem BioAssay, several laboratories
# Hits are enriched below; roughly 22% of the tested compounds scored in any of these assays.
# CYP2C19 activ: activators of human cytochrome P450 2C19; P33261; recombinant CYP2C19, luciferin-H EGE luminescence; active compounds read high; 0 = fully inhibited enzyme, 1 = untreated enzyme; activation factor at 5 µM; 96,000 tested, under 10 active;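 active means activation factor of at least 2 at 5 µM in the primary screen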
# Target sequence (P33261 whole entry, looked up): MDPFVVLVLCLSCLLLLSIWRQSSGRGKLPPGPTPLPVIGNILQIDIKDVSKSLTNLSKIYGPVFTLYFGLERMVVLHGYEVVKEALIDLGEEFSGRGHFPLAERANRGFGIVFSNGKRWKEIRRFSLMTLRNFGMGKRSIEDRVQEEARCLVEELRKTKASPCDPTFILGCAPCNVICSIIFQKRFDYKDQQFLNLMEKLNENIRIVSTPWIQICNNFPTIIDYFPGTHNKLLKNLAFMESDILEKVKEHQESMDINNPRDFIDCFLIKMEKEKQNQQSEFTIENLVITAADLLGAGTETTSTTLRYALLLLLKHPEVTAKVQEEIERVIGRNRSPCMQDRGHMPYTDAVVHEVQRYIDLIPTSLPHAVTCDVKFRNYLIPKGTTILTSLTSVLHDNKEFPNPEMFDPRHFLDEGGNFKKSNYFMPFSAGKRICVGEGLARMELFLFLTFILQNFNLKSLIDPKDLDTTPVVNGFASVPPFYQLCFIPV
# CYP2C9 inhib: blocks human cytochrome P450 2C9; AID 777; inhibition, % at 5 µM; CYP2C9 Supersomes, luciferin-H conversion, luminescence; 20% of 96,000 active; P11712;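 active means blocking of liver enzyme CYP2C9 beyond about 50% at 5 µM, limit read from the data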
# CYP2C9 activ: activators of human CYP2C9. recombinant CYP2C9, luciferin-H conversion, luminescence; active compounds read high; factor 1 = untreated enzyme, 0 = blocked. activation factor at 5 µM. 1.4% of 96,000 active. AID 1024;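 active means activation factor of 2 or more for CYP2C9 at a 5 µM dose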
# Measles CPE: protection of cells from measles virus; Measles virus-infected cells, CPE protection, absorbance; 1.5% of 140,000 active; protection (pct of control), % at 4 µM; in the data active means protection mostly above about 24%, no sharp cut-off; inactive means mostly below about 26%
# CYP2C19 inhib: inhibitors of human CYP2C19; P33261; CYP2C19 Supersomes, luciferin-H EGE luminescence, 30 min; inhibition, % at 5 µM; 21% of 96,000 active; AID 778;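 active means CYP2C19 inhibition above a set limit at 5 µM in the primary screen, cut at about 50% in these data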
# A number is an active result; n = inactive; x = no result given.
SMILES,CYP2C19 activ,CYP2C9 inhib,CYP2C9 activ,Measles CPE,CYP2C19 inhib
CC(=O)Nc1ccc(S(=O)(=O)NCc2ccc(C(=O)NC(C)c3ccccc3)cc2)cc1 (configuration not stated),n,91,n,n,n
Cc1cccc(C)c1NC(=O)CCCSc1nnnn1C,n,n,n,n,n
CCCn1c(CCC(=O)O)ccc1-c1cccs1,n,n,n,n,n
CCOc1ccccc1NC(=O)CSc1nnc(CNC(=O)c2ccco2)o1,n,n,n,n,n
Cc1ccc(N(CC(=O)Nc2ccccc2-c2ccccc2)S(=O)(=O)c2ccccc2)cc1,n,59.6,n,n,54.9
O=C(OCCN1C(=O)c2ccccc2C1=O)c1cc2ccccc2o1,n,n,n,n,n
COc1ccc(-n2c(SCC(=O)N3CCN(c4ccccc4)CC3)nc3c(c2=O)SCC3)cc1,n,69.7,n,n,57.0
CCOC(=O)C1=C(Cc2ccc(C)cc2)C(=O)c2ccccc2C1=O,n,61.0,n,n,73.7
Clc1ccc(OCCCn2cncn2)cc1Cl,n,92,n,n,99
Oc1ccc(-c2nccc(-c3cccs3)n2)cc1,n,68,n,n,n
Clc1ccc(-c2nnnn2-c2ccc(Cl)c(Cl)c2)cc1Cl,n,53,n,n,96
O=C(CNC(=O)c1ccccc1Cl)Nc1ccc(F)cc1,x,x,x,n,x
Cc1cc(C)cc(N2C(=O)CC(N(C(=O)c3ccco3)c3cc(C)cc(C)c3)C2=O)c1 (configuration not stated),n,62,n,n,n
CCN(CC(=O)Nc1cccc(Br)c1)Cc1nc2ccccc2c(=O)[nH]1,n,65,n,n,72
CC(=O)Nc1ccc(S(=O)(=O)NCC2CCC(C(=O)N3CCCCCC3)CC2)cc1 (configuration not stated),n,n,n,n,n
Nc1nc(CN2CCN(c3ccccc3F)CC2)nc(Nc2ccccc2)n1,n,77.4,n,n,n
Cc1cccc(C)c1N1C(=O)c2ccccc2C1=O,n,n,n,n,54
CCCCN(C)C(=O)c1cc2cc3ccc(OC)cc3nc2s1,n,53,n,n,56
CCC(C)COC(=O)c1ccc(C(=O)O)cc1 (configuration not stated),n,n,n,n,n
CC1CCCC(NC(=O)COC(=O)COc2ccc(Cl)cc2)C1C (configuration not stated),n,n,n,n,n
c1ccc2c(c1)oc1c(N3CCN(Cc4ccc5c(c4)OCO5)CC3)ncnc12,n,86,n,n,82
O=C(COC(=O)c1ccc(S(=O)(=O)NCc2ccco2)cc1)NCC1CCCCC1,n,57.6,n,n,n
CC(C)(S)[C@@H](N)C(=O)O,x,x,x,n,x
COc1ccc(N(CN2C(=O)C3CC=CCC3C2=O)C(=O)c2ccco2)cc1 (configuration not stated),n,n,n,n,n
CC(=O)N1C(C(=O)O)CSC1c1cccc(C)c1 (configuration not stated),n,n,n,n,n
SMILES,CYP2C19 activ,CYP2C9 inhib,CYP2C9 activ,Measles CPE,CYP2C19 inhib
CCn1c(SCC(=O)Nc2ccccc2-c2ccccc2)nnc1-c1ccoc1C,n,85.5,n,n,80.3
O=C(c1ccco1)N1CCN(C(=O)c2cnn3c(C(F)(F)F)cc(-c4cccs4)nc23)CC1,n,n,n,n,n
CN(C)C(=O)c1cn(N(C)c2ncc(C(F)(F)F)cc2Cl)c(=O)c2ccccc12,n,80,n,n,53
CNc1cc(N2CCCCCC2)ccc1[N+](=O)[O-],n,n,n,n,51
CCSC1=C(C#N)C2(CCCCC2)C(C#N)C(=O)N1 (configuration not stated),n,n,n,n,n
CCOC(=O)CSc1nnc([C@H](Cc2ccccc2)NC(=O)OC(C)(C)C)o1,n,n,n,n,n
O=C(NCc1cccs1)c1cccc(S(=O)(=O)N2CCCCC2)c1,n,67,n,n,75
CCCn1cnc2sc(CC)cc2c1=O,x,x,x,n,x
O=C(Nc1cc(C(=O)N2CCOCC2)cc(C(=O)N2CCOCC2)c1)c1cc(F)c(F)cc1Cl,n,n,n,n,n
CC(Sc1nnc(NC(=O)c2cc3ccccc3oc2=O)s1)c1ccccc1 (configuration not stated),n,n,n,n,n
C=CCNC(=S)N/N=C(\C)c1cccc(OC)c1,x,x,x,n,x
Cc1ccc(OCC(=O)NCc2ccco2)cc1C,n,n,n,n,80
Cc1nc(N2CCN(C)CC2)c2sc(=S)n(C)c2n1,n,n,n,n,n
O=C(COc1ccccc1)Nc1nc(-c2ccc(S(=O)(=O)N3CCOCC3)cc2)cs1,n,78,n,n,n
O=C(O)CCCNC(=O)c1cncc(O)c1,n,n,n,n,n
COC(=O)CCSCC(=O)Nc1nnc(C)s1,n,n,n,n,n
CCC(c1nnnn1Cc1ccco1)N(Cc1cc2cc(C)cc(C)c2[nH]c1=O)CC1CCCO1 (configuration not stated),n,79,n,n,74
Nc1ccc2c(c1)C(=O)C(=O)c1ccccc1-2,n,87,n,n,98
O=C(CN(Cc1cccs1)S(=O)(=O)c1ccc(S(=O)(=O)N2CCCCC2)cc1)Nc1ccccc1,x,x,x,n,x
CC(OC(=O)CN(C)S(=O)(=O)c1ccc(Cl)cc1)C(=O)Nc1ccc(N2CCOCC2)cc1 (configuration not stated),n,n,n,n,n
Cc1cc2oc(C(=O)Nc3cccnc3)c(C)c2cc1C,n,n,n,n,n
CCOC(=O)N1CCC(NC(=O)C2CCCCN2S(=O)(=O)c2ccc(F)cc2)CC1 (configuration not stated),n,n,n,34,n
Cc1cnc(C(=O)OCC(=O)Nc2cccc(Cl)c2)cn1,n,n,n,n,n
Cc1ccc(C(=O)COC(=O)CNC(=O)c2ccco2)cc1,n,n,n,n,n
O=C(COc1ccccc1O)NNc1ccccc1,x,x,x,n,x
SMILES,CYP2C19 activ,CYP2C9 inhib,CYP2C9 activ,Measles CPE,CYP2C19 inhib
Fc1ccc(C2CC(c3ccco3)n3ncnc3N2)cc1 (configuration not stated),x,x,x,n,x
CS(=O)(=O)N(CC(=O)NC1CC2CCC1C2)c1cccc(C(F)(F)F)c1 (configuration not stated),n,n,n,n,n
COc1ccc(C(=O)Nc2ccncc2)cc1OC,n,n,n,n,57.4
COC(=O)c1sc(N2C(=O)C(O)=C(C(=O)c3ccc(C)o3)C2c2ccc(F)cc2)nc1C (configuration not stated),n,80,n,n,n
Cc1ccnc(NS(=O)(=O)c2ccccc2)n1,n,n,n,n,n
CC(C)n1nc(C(=O)Oc2cc(Cl)ccc2Cl)c2ccccc2c1=O,x,x,x,n,x
CCOC(=O)c1sc(NC(=O)CN2C(=O)c3cccc4cccc(c34)C2=O)nc1C,n,n,n,n,n
Cc1ccc(C(=O)OCC(=O)NCc2ccco2)cc1,n,n,n,n,n
COc1ccc(-c2noc(CSc3nnc(CCc4ccccc4)n3-c3ccccc3)n2)cc1OC,n,80,n,n,99
COC(=O)c1ccc(-c2nc(O)c3cnccn23)cc1,n,n,n,n,50.8
Nc1cc(C(=O)OCC(=O)NCC2CCCO2)ccc1Cl (configuration not stated),n,n,n,n,56.3
